Sampled rows, rich in hits. Any-hit rate of the full collection: about 2.4%.
TRHR enhancer = allosterically enhances the human TRH receptor | AID 493056 | TRHR cells, fluo-8 calcium fluorescence, EC20 TRH enhancement | 0.66% of 360,000 active | enhancement, % at 2 µM; in the data active means enhancement above about 30%; further: 0% is about no effect
Target sequence (P34981 whole entry, looked up): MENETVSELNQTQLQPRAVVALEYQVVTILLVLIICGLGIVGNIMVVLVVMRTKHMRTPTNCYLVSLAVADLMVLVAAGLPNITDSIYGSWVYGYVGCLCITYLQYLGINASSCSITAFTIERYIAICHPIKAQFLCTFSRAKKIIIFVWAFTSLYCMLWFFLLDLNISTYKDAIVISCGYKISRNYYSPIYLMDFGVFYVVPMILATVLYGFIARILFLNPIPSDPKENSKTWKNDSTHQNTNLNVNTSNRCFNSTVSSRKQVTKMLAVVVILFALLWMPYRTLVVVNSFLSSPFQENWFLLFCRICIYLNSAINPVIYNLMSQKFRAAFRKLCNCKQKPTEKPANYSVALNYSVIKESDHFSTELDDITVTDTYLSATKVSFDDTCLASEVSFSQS
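TRHR-expressing cells loaded with fluo-8 calcium dye were read kinetically (ex 480/em 530) during compound addition, then stimulated with an EC20 of TRH (10 nM final). Enhancement of the Gq-mediated intracellular calcium response was scored.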
GLP-1R agonist = GLP-1 receptor (human) agonism; 0.007% of 380,000 active; AID 624172; HEK293 GLP-1R CRE-luciferase, luminescence, 4-6 h; cells express a hypersensitive GLP-1R form; P43220; Potency, µM (doses to about 45.6 µM), inactives show at the top dose activation, usual class: activators; further: potency means the concentration at half of the fitted maximal effect; % of control where 0% means no effect
GLP1R cytotox = cytotoxic in the GLP-1 receptor inverse agonist counter-screen; HEK293 cAMP-luciferase reporter cells, luminescence, 24 h; Potency, µM (titrated, usually from 38.3 µM), inactives show at the highest dose activity change, negative = inhibition, most hits filed as inhibitors; AID 624418; 0.13% of 410,000 active;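 further: loss of luciferase light is scored as toxicity; potency means the concentration at half of the fitted maximal effect; on the % scale 0 is the no-effect control and ±100 the full control effect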
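Cells in DMEM/10% Nu serum/1% pen-strep, 1536-well format. Pre-incubated 12 h, dosed with 23 nL compound, incubated a further 24 h. Luciferase detection, 12 min at room temp, luminescence.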
PTHR1 agonist = agonists of human PTHR1 parathyroid hormone receptor. Q03431. HEK293 GP2 PTHR1 cells, GloSensor cAMP luminescence, 1 h. Potency, µM (highest dose often 115 µM), without a hit: top-dose activation, usual class: activators. 0.075% of 410,000 active; further: potency means the concentration at half of the fitted maximal effect; nearly all actives have a fitted effect of over 55% in size
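HEK-293-derived GP2 cells expressing PTHR1 and a GloSensor cAMP reporter, 3,000/well, plated overnight, given luciferin plus IBMX (each 0.5 mM as added) for 1 h at 37 °C, then compound for 1 h at 37 °C. Luminescence was read after 15 min at room temperature.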
TRHR agonist = agonists of human TRH receptor; TRHR cells, calcium flux fluo-8, FDSS agonist mode; activation, % at 2 µM; 0.18% of 360,000 active; AID 493084; in the data active means activation above about 30%; further: 0% is about no effect
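Read-out: compound-evoked intracellular calcium rise in TRHR cells, fluo-8 dye, kinetic FDSS fluorescence at 1 s/cycle following a 10-cycle baseline. Cells cultured overnight before dye loading (30 min–1.5 h, RT).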
GLP-1R inv ag = inverse agonists of human GLP-1 receptor; 1.6% of 410,000 active; Potency, µM (doses to about 38.3 µM), for inactives: at the top dose activity change, negative = inhibition, most hits filed as inhibitors; P43220; HEK293 GLP-1R CRE-luciferase, luminescence, 24 h; GLP-1R form is constitutively active; further: potency means the concentration at half of the fitted maximal effect; on the % scale 0 is the no-effect control and ±100 the full control effect; nearly all actives have a fitted effect of over 55% in size
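Seeding at 200 cells/uL, 12 h culture, 24 hr compound treatment, then luciferase reagent and a luminescence read; cells are HEK293 stably expressing a constitutively active GLP-1R plus cAMP-responsive luciferase.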
* hit, by the source's call; i = inactive; u = inconclusive; x = no result shown; ! = repeats disagree; [ ] = another dose, or the depositor's remark. Unless noted, the call rests on the fitted dose curve; in most records, active means well fitted curve in the direction sought with a large enough effect; inconclusive means small, poorly fitted or top-dose-only effect, or another doubt; inactive means no such curve, though single readings can be large; an effect the other way counts as inactive or inconclusive.

SMILES | TRHR enhancer | GLP-1R agonist | GLP1R cytotox | PTHR1 agonist | TRHR agonist | GLP-1R inv ag
O=C(/C=C/NNC(=O)c1ccccc1)c1ccccc1 | -2 | -4% | 3.2µM* | -17%[57.5 µM] | 1 | u
CC1CCCCC1NC(=O)COC(=O)c1ccc2ccccc2n1 (configuration not stated) | 0 | 1% | -1% | -25% | 2 | 2%
COC(=O)c1[nH]c2ccc(Br)cc2c1NC(=O)CN1CCCc2ccccc21 | 4 | -11% | -22% | -4%[57.5 µM] | 1 | 10µM*
Cn1c2ccccc2c(=O)n2c(=O)c3ccccc3cc12 | 1 | x | x | x | 0 | x
CCc1cc2c(=O)oc(-c3ccccc3F)nc2s1 | 37* | -4% | 2% | u | 1 | 23%
S=C(NCc1ccccc1)C(=S)NCc1ccccc1 | x | 11% | 3% | i | x | 10µM*
O=C(NC1CCN(C(=O)N2c3ccccc3Sc3ccccc32)CC1)c1ccco1 | -5 | -8% | u | -39% | 1 | u
COc1cccc(NC(=S)N2CCN(C/C=C/c3ccccc3)CC2)c1 | 1 | 5% | -23% | i | -1 | 5.6µM*
CCc1ccccc1N1CSC2=C(C#N)C(c3cc(OC)c(OC)cc3OC)CC(=O)N2C1 (configuration not stated) | 2 | 11% | 0% | 1.6µM* | 0 | 3%
O=c1[nH]c(/C=C\c2ccc(O)c(O)c2)nc(O)c1[N+](=O)[O-] | -1 | 2% | 11µM* | i | 1 | -11%
COc1cc(Cl)ccc1NC(=S)N(CCN1CCOCC1)C1CCN(C(C)=O)CC1 | 0 | -3% | 2% | -56% | 0 | -17%
Cc1cc2nc3c(=O)n(CCc4ccccc4)c(=O)[nH]c3nc2cc1N | 24 | 9% | 238% | -30% | 142* | 4%
COc1ccccc1CN(C)C(=O)C(c1ccccc1)c1ccccc1 | -4 | 3% | u | -38% | 0 | 13µM*
CCN(CC)c1ccc2cc(C=O)c(=O)oc2c1 | 9 | 5% | i | -2%[57.5 µM] | 116* | 0%
Cc1ccc2[nH]c(=O)c3cc(C(=O)N(CCCOC(C)C)Cc4ccco4)sc3c2c1 | 42*! | 14% | -19% | i | 2 | -12%
Cc1c(C(=O)NCc2ccc3c(c2)OCCO3)sc(=O)n1Cc1ccccc1C#N | x | 7% | 2% | i | x | 9%
Cc1ccc(-c2cnc(SCCNC(=O)c3ccco3)[nH]2)cc1 | 31* | 15% | -3% | -15% | 0 | -3%
CC(C)OCc1ccc(C(=O)N2CCN(CC(=O)N3CCCC3)CC2)cc1 | x | -8% | -17% | i | x | 18%
CC(C)(C)NNC(=S)Nc1cccc(C(F)(F)F)c1 | 32* | 11% | u | i | 0 | u
Cc1ccc(C(=O)NCCSc2c(C)[nH]c3ccccc23)cc1[N+](=O)[O-] | -2 | -5% | 12% | -28% | 0 | 10µM*
COCc1ccc(C(=O)Nc2cccc(S(=O)(=O)N(C)c3ccccc3)c2)cc1 | x | 15% | u | -29% | x | u
CCC(C)c1ccc(NC(=O)c2ccco2)cc1 (configuration not stated) | 0 | -2% | 5% | -36% | -1 | u
CCC(CC)NC(=O)COn1nnc2ccc(S(=O)(=O)N3CCOCC3)cc21 | 2 | 0% | 8% | i | 0 | -17%
Cc1ccc(SCC(=O)Nc2ccccc2N2CCOCC2)cc1 | 4 | 11% | 3% | i | -1 | 7.9µM*
CCN(CC(=O)NC(=O)NCc1ccccc1)CC(=O)Nc1cc(Cl)ccc1C | 4 | -2% | -4% | -33% | 0 | u
SMILES | TRHR enhancer | GLP-1R agonist | GLP1R cytotox | PTHR1 agonist | TRHR agonist | GLP-1R inv ag
Cn1cnc(S(=O)(=O)N2CCN(c3ccccc3)CC2)c1 | 0 | -6% | -6% | i | 1 | 15%
Clc1cc2cccnc2c2ncccc12 | -1 | -2% | u | -92% | 2 | 4.5µM*
COc1cccc(-c2ccc(SCC(=O)NCCc3ccccc3)nn2)c1 | 5 | 6% | -1% | i | -1 | 4%
S=C(NCCN(C1CCCCC1)C1CCCC1)Nc1cccc(Cl)c1 | 2 | 0% | u | i | 3 | u
COc1ccc(NC(=O)c2nc(SC)ncc2Cl)cc1 | 2 | -2% | -10% | 13% | 0 | -14%
Cc1ccc(C(C)C)cc1OCCOCCN1CCCC1 | -2 | -2% | -8% | i | 0 | 7.9µM*
COc1ccc(NC(=O)CCNS(=O)(=O)c2ccc3c(c2)c(=O)n(C)c(=O)n3C)c(OC)c1 | -3 | 3% | 1% | -7% | 0 | 3%
C=CCN1C=CC(=C/C=C(/C#N)C(=O)OCC)C=C1 | 0 | -10% | -16% | -2%[57.5 µM] | 37* | u
CCOC(=O)N1CCC(NC(=O)c2cc(COc3ccccc3SC)on2)CC1 | 3 | 1% | -4% | -9% | -1 | u
COC(=O)c1ccc(/C=C2/SC(=S)N(CCCC(=O)Nc3ccc(O)cc3)C2=O)cc1 | 7 | -2% | u | i | 2 | 7.9µM*
CCCONC(=O)Nc1ccccc1[N+](=O)[O-] | 3 | 19% | -8% | i | -2 | 22%
Cc1onc(-c2c(Cl)cccc2Cl)c1C(=O)N=C(N)N1CCCC1 | 1 | 3% | 3% | i | -1 | u
CCOC(=O)c1cc(CC)sc1NC(=O)COC(=O)c1cnccn1 | 13 | 12% | 0% | -2% | 0 | 32%
O=C(NNc1ncnc2c1cnn2-c1ccccc1)c1ccccc1 | -6 | x | -11% | -17% | 0 | 3%
CCOc1cc(CNCc2ccncc2)cc(Br)c1OCc1ccc(F)cc1 | 3 | 10% | -13% | -27% | -1 | 10µM*
COc1ccc(N(C)C(=O)c2ccc3nc(-c4ccccc4)c(-c4ccccc4)nc3c2)cc1 | 7 | 9% | -8% | i | 1 | 6.3µM*
CCN(Cc1ccccc1)Cc1c(O)ccc2oc(C)c(C(=O)Nc3ccc(C)cc3C)c12 | -7 | x | 0% | -32% | 0 | u

Compound activity as filed in PubChem BioAssay.
